Test [1] is described as follows: ATG_ISRE_CIS: Attagene CIS-FACTORIAL HepG2 Assay for human Interferon Regulatory Factor 1 (IRF1) binding to an Interferon-Stimulated Response Element (ISRE) (AID 2282948). The following applies: HepG2 ISRE cis-reporter (Attagene), mRNA transcription readout; actives raise or lower the signal. Summed up: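 Transiently transfected HepG2 cells carrying cis-element reporter units, dosed 24 hours. Reporter mRNA quantified by RT-PCR, fluorescent primer extension, HpaI digestion and capillary electrophoresis. Bidirectional fitting relative to DMSO.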

Test [2] can be described thus: ATG_M_06_CIS: Attagene CIS-FACTORIAL HepG2 Assay for M06 Transcription Factor (Internal Marker) (AID 2282950). Particulars: HepG2 Attagene CIS-FACTORIAL M06 internal marker reporter; actives raise or lower the signal. Summed up:
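HepG2 liver cells, 24 h exposure. Reporter transcripts from transfected cis-element constructs quantified by RT-PCR/capillary electrophoresis fluorescence. Bidirectional curve fit against DMSO.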

Test [3] concerns the target Hepatocyte nuclear factor 6 (Homo sapiens) (UniProt Q9UBC0). In words: ATG_HNF6_CIS: Attagene CIS-FACTORIAL HepG2 Assay for human Hepatocyte Nuclear Factor 6 (HNF6) (AID 2282952). Particulars: HepG2 Attagene cis-factorial HNF6 reporter transcription; actives raise or lower the signal. The gist of the method: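 HepG2 cells transiently transfected with cis-element-driven multiplexed reporter units measuring endogenous transcription factor activity. After 24 h exposure, reporter mRNA quantified by RT-PCR, FAM-labelled fragments and capillary electrophoresis; bidirectional fitting versus DMSO.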

The target of test [4] is Heat shock factor protein 1 (Homo sapiens) (UniProt Q00613). Briefly: ATG_HSE_CIS: Attagene CIS-FACTORIAL HepG2 Assay for human Heat Shock Transcription Factor 1 (HSE) (AID 2282953). The following applies: HepG2 HSE cis-reporter, Attagene RNA transcription; actives raise or lower the signal. The gist of the method: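 Endogenous transcription factor activity captured via cis-promoter reporter units transfected into HepG2; treatment lasted 24 h. Fluorescence intensity of reporter fragments analysed with bidirectional curve fitting, DMSO baseline.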

Test [5] in a line: ATG_MRE_CIS: Attagene CIS-FACTORIAL HepG2 Assay for human Metal Responsive Element (MRE) (AID 2282954). The following applies: HepG2 MRE cis-reporter transcription, Attagene multiplex; actives raise or lower the signal. The gist of the method:
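After a 24 h chemical exposure, transiently transfected HepG2 cells yield RNA whose reporter sequences are amplified, FAM-labelled and sized by capillary electrophoresis. Curves are fitted bidirectionally relative to DMSO.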

A short description of test [6]: ATG_PBREM_CIS: Attagene CIS-FACTORIAL HepG2 Assay for human Phenobarbital-responsive Enhancer Module (PBREM) (AID 2282955). Particulars: HepG2 PBREM cis-reporter, Attagene multiplexed transcription; actives raise or lower the signal. The gist of the method:
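Endogenous transcription factors in human liver HepG2 cells drive a PBREM cis-element reporter, whose transcript level after 24 h treatment is quantified by RT-PCR with capillary electrophoresis; activity fitted in both directions against DMSO.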

For test [7], the target named is Paired box protein Pax-6 (Homo sapiens) (UniProt P26367). In words: ATG_Pax6_CIS: Attagene CIS-FACTORIAL HepG2 Assay for human Paired Box 6 (PAX6) (AID 2282956). The following applies: HepG2 CIS-FACTORIAL PAX6 reporter transcription, RNA readout; actives raise or lower the signal. The gist of the method:
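HepG2 cells transiently transfected with cis-promoter-driven multiplexed reporter units sensing endogenous transcription factor activity; 24 h chemical exposure. Reporter mRNA quantified by RT-PCR, 6-FAM labelling, HpaI digestion and capillary electrophoresis; bidirectional fit versus DMSO baseline.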

Test [8] in a line: ATG_PXRE_CIS: Attagene CIS-FACTORIAL HepG2 Assay for human Pregnane X Receptor Element (PXRE) (AID 2282957). The following applies: HepG2 Attagene CIS-FACTORIAL PXRE reporter, mRNA; actives raise or lower the signal. The gist of the method:
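HepG2 cells transiently transfected with cis-element-driven multiplexed reporter units; after 24 h chemical exposure, reporter mRNA measured by RT-PCR, 6-FAM labelling, HpaI digestion and capillary electrophoresis. Bidirectional fitting relative to DMSO.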

The nature of test [9]: ATG_PPRE_CIS: Attagene CIS-FACTORIAL HepG2 Assay for human Peroxisome Proliferator-activated Response Element (PPRE) (AID 2282958). Particulars: HepG2 PPRE cis-element reporter, Attagene transcription factor profiling; actives raise or lower the signal. Summed up:
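HepG2, transient MRTU transfection (cis promoter elements, endogenous TFs). 24 h dosing. RNA → oligo(dT) RT → PCR → 6-FAM primer extension → HpaI digest → CE. Bidirectional fit vs DMSO.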

Test [10] can be described thus: ATG_RORE_CIS: Attagene CIS-FACTORIAL HepG2 Assay for human RAR-related Orphan Receptor Element (RORE) (AID 2282959). Particulars: HepG2 Attagene cis-factorial RORE reporter, mRNA; actives raise or lower the signal. Summed up: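 Transient MRTU transfection of human HepG2 liver cells (FuGene 6); 24 h compound exposure; TriZol RNA, oligo(dT) RT, PCR, FAM labeling, HpaI cut, CE fragment analysis. DMSO = negative control/baseline.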

A short description of test [11]: ATG_Sox_CIS: Attagene CIS-FACTORIAL HepG2 Assay for human SRY-box transcription factor (SOX) (AID 2282960). Particulars: HepG2 Attagene cis-factorial SOX reporter, mRNA; actives raise or lower the signal. The gist of the method: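 Endogenous factor activity in human liver HepG2 cells carrying transfected cis-regulated reporter units. RNA taken 24 h post-dose, reverse-transcribed, PCR-amplified and sized by capillary electrophoresis. Gain or loss of signal fitted relative to DMSO.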

Test [12] deals with Transcription factor Sp1 (Homo sapiens) (UniProt P08047). Briefly: ATG_Sp1_CIS: Attagene CIS-FACTORIAL HepG2 Assay for human Specificity Protein 1 (Sp1) (AID 2282961). The following applies: HepG2 Sp1 cis-reporter transcription, actives raise or lower the signal. Summed up:
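Transient MRTU-transfected HepG2, 24 h compound exposure. Total RNA → oligo(dT) RT → PCR of reporter → 6-FAM primer extension → HpaI digest → CE. Endpoint fitted both directions vs DMSO.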

A short description of test [13]: ATG_SREBP_CIS: Attagene CIS-FACTORIAL HepG2 Assay for human Sterol Regulatory Element Binding (SREBP) (AID 2282962). Particulars: HepG2 Attagene cis-factorial SREBP reporter, mRNA; actives raise or lower the signal. Summed up: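 HepG2 cells transiently transfected with multiplexed cis-promoter reporter units sensing endogenous transcription factors; reporter mRNA measured 24 h after dosing by RT-PCR, 6-FAM labeling, HpaI digestion and capillary electrophoresis. Bidirectional fit versus DMSO.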

In test [14] the target is Signal transducer and activator of transcription 3 (Homo sapiens) (UniProt P40763). Briefly: ATG_STAT3_CIS: Attagene CIS-FACTORIAL HepG2 Assay for human Signal Transducer and Activator of Transcription 3 (STAT3) (AID 2282963). Particulars: HepG2, Attagene cis-factorial STAT3 reporter transcription; actives raise or lower the signal. The gist of the method:
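After a 24 h compound incubation, total RNA from MRTU-transfected HepG2 cells was converted to cDNA and reporter sequences PCR-amplified, labelled and profiled by capillary electrophoresis. Gain and loss of signal were referenced to DMSO.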

The nature of test [15]: ATG_TA_CIS: Attagene CIS-FACTORIAL HepG2 Assay for human TA Basal Promoter (AID 2282964). The following applies: HepG2 Attagene CIS-factorial TA basal promoter reporter; actives raise or lower the signal. The gist of the method:
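Fluorescence from labelled RT-PCR reporter fragments, separated by capillary electrophoresis, gives the signal. Cells: HepG2 transiently carrying multiple reporter units, 24 h chemical dosing. Gain or loss relative to DMSO.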

The nature of test [16]: ATG_TCF_b_cat_CIS: Attagene CIS-FACTORIAL HepG2 Assay for human T-Cell-Factor with beta-catenin (TCF/b-cat) (AID 2282965). The following applies: HepG2 TCF/beta-catenin cis-reporter transcription, actives raise or lower the signal. The gist of the method: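 Endogenous transcription factor activity is captured through cis-promoter reporter constructs transiently introduced into human HepG2 liver cells. Induced reporter mRNA is measured after 24 h and fitted bidirectionally relative to DMSO.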

Test [17] can be described thus: ATG_M_32_CIS: Attagene CIS-FACTORIAL HepG2 Assay for M32 Transcription Factor (Internal Marker) (AID 2282949).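 Note: background control marker of the multiplexed CIS panel rather than a real target.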 The following applies: HepG2 Attagene cis-factorial M32 reporter, mRNA; actives raise or lower the signal. Summed up:
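Internal background marker read-out: RT-PCR/capillary electrophoresis fluorescence of reporter transcripts from transiently transfected HepG2 cells after 24 h chemical exposure. Activity fitted bidirectionally relative to DMSO negative control.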

The target of test [18] is Hypoxia-inducible factor 1-alpha (Homo sapiens) (UniProt Q16665). Briefly: ATG_HIF1a_CIS: Attagene CIS-FACTORIAL HepG2 Assay for human Hypoxia Inducible Factor 1 (HIF1A) (AID 2282951). The following applies: HepG2 Attagene cis-factorial HIF1a reporter transcription; actives raise or lower the signal. Summed up: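 Transient MRTU transfection of human HepG2 liver cells, 24 h compound treatment, then total RNA isolation, oligo(dT) reverse transcription, PCR amplification, fluorescent labelling and capillary electrophoresis of reporter fragments. Gain or loss relative to DMSO.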

Structures are written as SMILES. Activity calls are given as the source filed them. Rule for the calls: active = hit-call score of the fitted dose curve at least 0.9, where 1 is the maximum; inactive = score below 0.9.

Drawing on PubChem BioAssay (EPA / NIEHS), this text covers outcome and AC50 for 9 molecules.

Signal transducer and activator of transcription 3 (Homo sapiens), sequence (P40763 whole entry, looked up): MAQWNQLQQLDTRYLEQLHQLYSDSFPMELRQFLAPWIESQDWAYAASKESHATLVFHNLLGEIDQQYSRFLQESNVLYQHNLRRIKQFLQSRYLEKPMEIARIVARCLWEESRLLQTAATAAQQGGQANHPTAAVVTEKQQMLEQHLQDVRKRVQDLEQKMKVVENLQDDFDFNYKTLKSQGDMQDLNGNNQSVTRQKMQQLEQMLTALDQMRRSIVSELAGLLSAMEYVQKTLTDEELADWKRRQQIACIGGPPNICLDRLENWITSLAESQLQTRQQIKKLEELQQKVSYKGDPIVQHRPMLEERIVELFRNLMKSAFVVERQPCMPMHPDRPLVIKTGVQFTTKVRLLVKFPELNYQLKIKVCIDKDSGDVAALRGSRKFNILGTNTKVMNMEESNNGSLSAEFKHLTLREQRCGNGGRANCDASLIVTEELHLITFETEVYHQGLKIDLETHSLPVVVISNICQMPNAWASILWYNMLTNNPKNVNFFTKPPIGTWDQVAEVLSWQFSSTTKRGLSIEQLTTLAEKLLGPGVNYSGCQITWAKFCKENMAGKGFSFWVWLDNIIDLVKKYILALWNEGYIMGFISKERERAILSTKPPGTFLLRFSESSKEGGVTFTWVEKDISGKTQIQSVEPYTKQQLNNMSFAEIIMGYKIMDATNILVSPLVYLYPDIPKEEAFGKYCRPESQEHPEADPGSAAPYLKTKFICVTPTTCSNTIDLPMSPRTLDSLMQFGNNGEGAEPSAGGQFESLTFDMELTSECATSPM
Hepatocyte nuclear factor 6 (Homo sapiens), sequence (Q9UBC0 whole entry, looked up, the tested form may be a part): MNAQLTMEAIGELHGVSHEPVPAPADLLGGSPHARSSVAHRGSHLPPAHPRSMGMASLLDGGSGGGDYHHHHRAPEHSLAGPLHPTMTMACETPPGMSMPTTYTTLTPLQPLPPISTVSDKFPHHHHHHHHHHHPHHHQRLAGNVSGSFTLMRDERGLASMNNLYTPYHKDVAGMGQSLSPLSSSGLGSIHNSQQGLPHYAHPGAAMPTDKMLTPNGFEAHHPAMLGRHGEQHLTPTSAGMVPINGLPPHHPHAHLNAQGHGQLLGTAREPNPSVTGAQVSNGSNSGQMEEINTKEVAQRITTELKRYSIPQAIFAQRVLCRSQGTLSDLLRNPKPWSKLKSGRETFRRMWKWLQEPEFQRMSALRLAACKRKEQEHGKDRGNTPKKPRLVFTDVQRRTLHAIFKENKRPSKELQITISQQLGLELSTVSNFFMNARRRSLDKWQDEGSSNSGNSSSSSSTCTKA
Hypoxia-inducible factor 1-alpha (Homo sapiens), sequence (Q16665 whole entry, looked up, the tested form may be a part): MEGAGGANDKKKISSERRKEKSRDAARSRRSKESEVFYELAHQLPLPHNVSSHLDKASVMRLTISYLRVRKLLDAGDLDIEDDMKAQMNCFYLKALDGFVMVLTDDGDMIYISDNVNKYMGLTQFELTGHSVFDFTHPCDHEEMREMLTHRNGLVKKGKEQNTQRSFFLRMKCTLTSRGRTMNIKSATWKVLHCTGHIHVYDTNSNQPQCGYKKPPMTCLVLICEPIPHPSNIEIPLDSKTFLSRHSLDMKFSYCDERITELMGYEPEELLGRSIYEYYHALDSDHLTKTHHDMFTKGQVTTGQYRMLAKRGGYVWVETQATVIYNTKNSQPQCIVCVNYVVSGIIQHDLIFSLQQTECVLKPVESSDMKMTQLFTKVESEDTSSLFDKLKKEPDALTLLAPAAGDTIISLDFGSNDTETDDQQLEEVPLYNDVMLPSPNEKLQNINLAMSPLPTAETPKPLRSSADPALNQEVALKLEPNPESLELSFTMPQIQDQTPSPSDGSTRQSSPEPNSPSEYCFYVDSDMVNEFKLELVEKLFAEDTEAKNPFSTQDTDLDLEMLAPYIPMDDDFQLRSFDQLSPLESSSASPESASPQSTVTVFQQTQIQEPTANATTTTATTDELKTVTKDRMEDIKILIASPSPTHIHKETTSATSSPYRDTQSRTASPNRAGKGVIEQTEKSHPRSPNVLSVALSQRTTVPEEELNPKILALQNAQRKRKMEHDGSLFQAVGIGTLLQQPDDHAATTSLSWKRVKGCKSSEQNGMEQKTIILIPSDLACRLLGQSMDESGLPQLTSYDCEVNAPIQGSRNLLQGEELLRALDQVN
Heat shock factor protein 1 (Homo sapiens), sequence (Q00613 whole entry, looked up, the tested form may be a part): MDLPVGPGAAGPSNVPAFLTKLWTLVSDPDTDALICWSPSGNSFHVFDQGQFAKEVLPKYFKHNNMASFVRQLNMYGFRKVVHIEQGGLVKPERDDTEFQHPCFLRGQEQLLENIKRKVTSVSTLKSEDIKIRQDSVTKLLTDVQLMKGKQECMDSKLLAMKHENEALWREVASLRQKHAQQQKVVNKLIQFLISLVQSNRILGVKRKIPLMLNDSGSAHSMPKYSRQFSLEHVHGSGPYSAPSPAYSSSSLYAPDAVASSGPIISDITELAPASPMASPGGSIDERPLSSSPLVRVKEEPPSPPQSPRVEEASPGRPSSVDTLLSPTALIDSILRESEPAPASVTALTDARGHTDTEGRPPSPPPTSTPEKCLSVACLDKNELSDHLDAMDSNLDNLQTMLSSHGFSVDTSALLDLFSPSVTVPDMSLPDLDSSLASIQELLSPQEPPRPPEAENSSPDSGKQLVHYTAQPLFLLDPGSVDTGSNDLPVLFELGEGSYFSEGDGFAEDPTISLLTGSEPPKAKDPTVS
Transcription factor Sp1 (Homo sapiens), sequence (P08047 whole entry, looked up): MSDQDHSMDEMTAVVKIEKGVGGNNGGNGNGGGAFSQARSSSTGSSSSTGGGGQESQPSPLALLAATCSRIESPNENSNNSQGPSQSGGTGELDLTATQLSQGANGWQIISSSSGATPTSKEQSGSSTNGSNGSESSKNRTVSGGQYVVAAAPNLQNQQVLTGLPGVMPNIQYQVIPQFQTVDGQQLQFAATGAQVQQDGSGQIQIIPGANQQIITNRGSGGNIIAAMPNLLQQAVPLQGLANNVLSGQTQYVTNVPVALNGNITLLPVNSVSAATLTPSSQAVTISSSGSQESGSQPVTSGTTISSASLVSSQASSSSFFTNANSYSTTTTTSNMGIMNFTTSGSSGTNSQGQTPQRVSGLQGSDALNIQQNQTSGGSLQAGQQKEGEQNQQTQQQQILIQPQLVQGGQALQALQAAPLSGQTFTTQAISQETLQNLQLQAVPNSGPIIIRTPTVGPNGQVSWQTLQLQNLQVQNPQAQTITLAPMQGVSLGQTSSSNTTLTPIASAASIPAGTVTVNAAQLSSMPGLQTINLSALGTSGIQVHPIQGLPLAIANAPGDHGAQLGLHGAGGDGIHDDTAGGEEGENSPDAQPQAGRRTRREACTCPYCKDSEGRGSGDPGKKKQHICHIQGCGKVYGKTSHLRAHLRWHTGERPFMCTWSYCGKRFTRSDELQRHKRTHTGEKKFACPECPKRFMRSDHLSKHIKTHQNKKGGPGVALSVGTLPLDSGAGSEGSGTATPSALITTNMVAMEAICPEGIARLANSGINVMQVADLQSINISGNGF
Paired box protein Pax-6 (Homo sapiens), sequence (P26367 whole entry, looked up): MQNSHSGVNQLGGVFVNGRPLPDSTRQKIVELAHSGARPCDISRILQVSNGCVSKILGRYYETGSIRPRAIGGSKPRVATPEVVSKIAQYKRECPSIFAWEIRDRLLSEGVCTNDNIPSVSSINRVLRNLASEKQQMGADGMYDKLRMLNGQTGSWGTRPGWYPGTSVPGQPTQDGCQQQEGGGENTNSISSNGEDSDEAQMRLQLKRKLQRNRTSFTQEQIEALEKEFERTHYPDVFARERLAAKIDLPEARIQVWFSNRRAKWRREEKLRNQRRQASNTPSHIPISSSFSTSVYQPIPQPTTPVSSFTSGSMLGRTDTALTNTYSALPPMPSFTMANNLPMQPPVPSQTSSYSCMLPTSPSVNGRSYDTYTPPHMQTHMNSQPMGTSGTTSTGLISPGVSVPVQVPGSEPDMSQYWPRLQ

As for `CC(=O)c1ccccn1`, the result in [1], in test [2], in [3], in [4], in test [5] and in [6] was inactive. The result in test [7], in test [8], in test [9], in test [10], in [11] and in test [12] was inactive. Moreover, the result in [13], in test [14], in test [15] and in test [16] was inactive.

Take `OCCOCCN1CCN(C2=Nc3ccccc3Sc3ccccc32)CC1`: the concentration at half-maximal activity (AC50) (as a rule, the concentration giving half of the maximal activity seen) is 152 µM (active) in test [1], 71.7 µM (active) in test [5] and 7.41 µM (active) in test [8]. Besides, the call in test [17], in test [2], in [18], in test [3], in test [4] and in test [7] was inactive. Further, the result in test [10], in test [12], in test [13], in test [14], in test [15] and in [16] was inactive.

For `Nc1c(Cl)cc(Cl)cc1[N+](=O)[O-]`, the call in test [1], in test [17], in test [2], in test [3], in test [5] and in test [6] was inactive. Moreover, the molecule was called inactive in test [7], in test [11], in test [13], in test [14], in test [15] and in [16]. In [8], the half-maximal activity concentration (AC50) is 27.7 µM (active).

With `CN(C)c1ccncc1`, the molecule was called inactive in test [1], in [2], in test [18], in test [3], in test [5] and in [6]. Further, the molecule was called inactive in test [7], in test [10], in [11], in test [12], in test [13] and in test [14]. Further, the outcome in test [15] was inactive. For the same molecule, the half-maximal activity concentration (AC50) in test [8] is 71.6 µM (active).

Consider `CC1(C)O[C@@H]2[C@@H](CO[C@@]3(COS(N)(=O)=O)OC(C)(C)O[C@@H]23)O1`, for which the call in [1], in test [17], in [2], in test [18], in test [3] and in test [5] was inactive. Moreover, the outcome in [7], in test [10], in test [11], in test [12], in test [13] and in [14] was inactive. Moreover, the outcome in test [16] was inactive. In addition, the half-maximal activity concentration (AC50) in test [8] is 57.9 µM (active).

Turning to `CC/C=C\CCOC(=O)CC`, the molecule was called inactive in [1], in test [17], in test [2], in test [18], in [3] and in test [4]. The outcome in [5], in test [7], in test [8], in test [11], in [12] and in test [13] was inactive. Besides, the call in test [14], in [15] and in [16] was inactive.

With `CCCCCCCC/C=C\CCCCCCCC(=O)OCC`, the outcome in test [1], in test [17], in test [2], in [3], in test [4] and in [5] was inactive. Also, the result in test [6], in test [7], in [8], in test [9], in test [12] and in [13] was inactive. The molecule was classed as inactive in test [14], in test [15] and in test [16].

In the case of `CCOc1ccc(N=Nc2ccc(C=Cc3ccc(N=Nc4ccc(OCC)cc4)cc3S(=O)(=O)O)c(S(=O)(=O)O)c2)cc1`, the result in [1], in [17], in test [2], in test [3], in test [4] and in test [5] was inactive. Further, the outcome in [6], in test [7], in test [9], in [11], in [13] and in test [14] was inactive. Besides, the result in test [15] and in test [16] was inactive. Also, the AC50 in test [8] is 39.9 µM (active).

On to `CCCCC1(COC(=O)CCC(=O)O)C(=O)N(c2ccccc2)N(c2ccccc2)C1=O`, for which the call in test [1], in test [17], in test [2], in [3], in test [4] and in test [5] was inactive. Moreover, the outcome in test [7], in test [9], in test [10], in [11], in test [12] and in [13] was inactive. The result in test [14] and in test [16] was inactive. The half-maximal activity concentration (AC50) in test [8] was 19.5 µM (active).
